# Like-named read-outs stand apart in the source and are kept apart here.
# Tests used:
# Parameters in all cases: species or system human, MV4-11 + K-562 + COLO205 + SK-N-BE2 + OVCAR-8
# [1] = tested on: MAPKAPK2; details: read-out: apparent Kd, n = 1
# [2] = tested on: ATR; details: read-out: apparent Kd, n = 1
# [3] = tested on: FRK; details: read-out: apparent Kd, n = 1
# [4] = tested on: FYN; details: read-out: apparent Kd, n = 1
# [5] = tested on: PRKCB; details: read-out: apparent Kd, n = 1
# [6] = tested on: ACAD11; details: read-out: apparent Kd, n = 1
# [7] = tested on: FGFR1; details: read-out: apparent Kd, n = 1
# [8] = tested on: JAK2; details: read-out: apparent Kd, n = 1
# [9] = tested on: CDC7; details: read-out: apparent Kd, compound concentrations: 100 nM and 1000 nM (sheet 'Samples'), n = 1
# [10] = tested on: NLK; details: read-out: apparent Kd, compound concentrations: 100 nM and 1000 nM (sheet 'Samples'), n = 1
# [11] = tested on: ULK3; details: read-out: apparent Kd, compound concentrations: 100 nM and 1000 nM (sheet 'Samples'), n = 1
# [12] = tested on: IRAK4; details: read-out: apparent Kd, n = 1
# [13] = tested on: JAK1; details: read-out: apparent Kd, n = 1
# [14] = tested on: MAP4K1; details: read-out: apparent Kd, compound concentrations: 100 nM and 1000 nM (sheet 'Samples'), n = 1
# [15] = tested on: STK26; details: read-out: apparent Kd, compound concentrations: 100 nM and 1000 nM (sheet 'Samples'), n = 1
# [16] = tested on: PIK3CA; details: read-out: apparent Kd; compound concentrations:100 nM and 1000 nM (sheet 'Samples'); n = 1
# [17] = tested on: MAP2K1; details: read-out: apparent Kd, compound concentrations: 100 nM and 1000 nM (sheet 'Samples'), n = 1
# [18] = tested on: CDK6; details: read-out: apparent Kd; compound concentrations: 100 nM and 1000 nM (sheet 'Samples'), CATDS: 0.103985986158265; n = 1
# [19] = compound concentrations:100 nM and 1000 nM (sheet 'Samples')
compound,measurement,setting,value
Fc1ccc(-c2c(-c3ccncc3)[nH]c3cccnc23)cc1 [RO1153853-000],potency estimated from few doses,"[1]; compound concentrations: 100 nM and 1000 nM (sheet 'Samples'), CATDS: 8.5753103075807094E-2",373 nM
CN1C[C@@H]2Cn3c(c(C4=C(c5cn(C)c6ccccc56)C(=O)NC4=O)c4ccccc43)C[C@H]2C1.Cl [RO0320234-001],potency estimated from few doses,[2]; [19],438 nM
same,potency estimated from few doses,[3]; [19],290 nM
same,potency estimated from few doses,[4]; [19],209 nM
same,potency estimated from few doses,"[5]; compound concentrations: 100 nM and 1000 nM (sheet 'Samples'), CATDS: 3.7076657703329602E-2",28.4 nM
Cl.Cl.NCC(C(=O)Nc1cc(Br)c(-c2ccnc3[nH]ccc23)s1)c1ccccc1.NCC(C(=O)Nc1cc(Br)c(-c2ccnc3[nH]ccc23)s1)c1ccccc1 (stereo not drawn) [GSK1269851A],potency estimated from few doses,[6]; [19],1260 nM
same,potency estimated from few doses,[2]; [19],889 nM
same,potency estimated from few doses,[7]; [19],1730 nM
same,potency estimated from few doses,[3]; [19],846 nM
same,potency estimated from few doses,[4]; [19],680 nM
Clc1cc(Cl)cc(Nc2ccnc(Nc3cc(Cl)cc(Cl)c3)n2)c1 [GSK175726A],potency estimated from few doses,"[2]; compound concentrations: 100 nM and 1000 nM (sheet 'Samples'), CATDS: 1.4419933534352201E-2",267 nM
same,potency estimated from few doses,"[3]; compound concentrations: 100 nM and 1000 nM (sheet 'Samples'), CATDS: 1.3675373024535401E-2",305 nM
same,potency estimated from few doses,"[4]; compound concentrations: 100 nM and 1000 nM (sheet 'Samples'), CATDS: 1.87889991520305E-2",150 nM
same,potency estimated from few doses,"[8]; compound concentrations: 100 nM and 1000 nM (sheet 'Samples'), CATDS: 2.01521439750539E-2",131 nM
CCn1c(-c2nonc2N)nc2c(C#CC(C)(C)O)nc(OCCN)cc21.CCn1c(-c2nonc2N)nc2c(C#CC(C)(C)O)nc(OCCN)cc21.Cl.Cl [GSK902056A],potency estimated from few doses,[5]; [19],1980 nM
Cl.ON=C1CCc2cc(-c3nc(C4CCNCC4)[nH]c3-c3ccncc3)ccc21 [SB-614067-R],potency estimated from few doses,[1]; [19],874 nM
CCn1c(-c2nonc2N)nc2c(-c3ccccc3)ncc(OCCCN)c21.CCn1c(-c2nonc2N)nc2c(-c3ccccc3)ncc(OCCCN)c21.O=C(O)C(F)(F)F.O=C(O)C(F)(F)F [GSK260205A],potency estimated from few doses,[9]; CATDS: 3.6033754639237303E-2,714 nM
same,potency estimated from few doses,"[1]; compound concentrations: 100 nM and 1000 nM (sheet 'Samples'), CATDS: 0.102958619201112",74.4 nM
same,potency estimated from few doses,[10]; CATDS: 6.7931350663373802E-2,162 nM
CCOC(=O)N1CCC(n2cnc(-c3ccc(F)cc3)c2-c2ccnc(N)n2)CC1 [SB-219952],potency estimated from few doses,"[6]; compound concentrations: 100 nM and 1000 nM (sheet 'Samples'), CATDS: 8.6091938729062605E-3",1330 nM
same,potency estimated from few doses,"[7]; compound concentrations: 100 nM and 1000 nM (sheet 'Samples'), CATDS: 8.7030488552416706E-3",1280 nM
same,potency estimated from few doses,"[3]; compound concentrations: 100 nM and 1000 nM (sheet 'Samples'), CATDS: 9.3147950048740498E-3",1050 nM
same,potency estimated from few doses,"[1]; compound concentrations: 100 nM and 1000 nM (sheet 'Samples'), CATDS: 4.5642459422858099E-2",60.7 nM
same,potency estimated from few doses,[10]; CATDS: 4.0230749785041403E-2,72.7 nM
same,potency estimated from few doses,[11]; CATDS: 8.4106356024223894E-3,1430 nM
COc1ccc(Nc2ncc(C#N)c(Nc3ccccc3C(N)=O)n2)cc1N1CCN(C)CC1.Cl [GSK1558669A],potency estimated from few doses,"[7]; compound concentrations: 100 nM and 1000 nM (sheet 'Samples'), CATDS: 1.43157906499466E-2",74.1 nM
same,potency estimated from few doses,"[4]; compound concentrations: 100 nM and 1000 nM (sheet 'Samples'), CATDS: 8.8706126087949692E-3",276 nM
same,potency estimated from few doses,"[12]; compound concentrations: 100 nM and 1000 nM (sheet 'Samples'), CATDS: 1.0871423307460401E-2",148 nM
same,potency estimated from few doses,"[13]; compound concentrations: 100 nM and 1000 nM (sheet 'Samples'), CATDS: 1.7272230930398098E-2",49.5 nM
same,potency estimated from few doses,[14]; CATDS: 8.9293608568362503E-3,270 nM
same,potency estimated from few doses,[15]; CATDS: 6.0521031511701004E-3,1650 nM
same,potency estimated from few doses,[11]; CATDS: 2.8443328776369899E-2,20 nM
CCn1c(-c2nonc2N)nc2c(C#CC(C)(C)O)nc(CN3CCCC3)cc21 [GSK1000163A],potency estimated from few doses,[10]; CATDS: 0.163177352109245,1980 nM
Cl.NCc1ccc(-c2nc(-c3ccc(Cl)c(O)c3)c(-c3ccncc3)[nH]2)cc1 [SB-476429-A],potency estimated from few doses,[8]; [19],347 nM
same,potency estimated from few doses,[1]; [19],94.8 nM
Cc1cccc2c(-c3ccncn3)c(-c3ccc(F)cc3)nn12 [GW515532X],potency estimated from few doses,"[1]; compound concentrations: 100 nM and 1000 nM (sheet 'Samples'), CATDS: 0.245203674473806",1400 nM
Cc1cccc(Nc2nc(N[C@H]3CCNC3)ncc2C(N)=O)c1.Cl [GSK2197149A],potency estimated from few doses,[12]; [19],1570 nM
same,potency estimated from few doses,[13]; [19],1240 nM
same,potency estimated from few doses,[16],110 nM
O=C(O)C(F)(F)F.O=c1[nH]ccc2nc(N[C@@H]3CCNC3)nc(Nc3ccc4c(c3)S(=O)(=O)CC4)c12 [GSK2181306A],potency estimated from few doses,"[6]; compound concentrations: 100 nM and 1000 nM (sheet 'Samples'), CATDS: 2.2275059319964801E-2",145 nM
same,potency estimated from few doses,[9]; CATDS: 3.8653220202105501E-2,57.1 nM
same,potency estimated from few doses,"[8]; compound concentrations: 100 nM and 1000 nM (sheet 'Samples'), CATDS: 1.0295673104193499E-2",781 nM
same,potency estimated from few doses,[17]; CATDS: 9.6647970877986305E-3,947 nM
same,potency estimated from few doses,[14]; CATDS: 1.18408436386705E-2,536 nM
same,potency estimated from few doses,[11]; CATDS: 1.2312862576378401E-2,487 nM
COc1ccc(-c2cc3c(N)ncnc3o2)cc1 [GW642138X],potency estimated from few doses,[18],1700 nM
same,potency estimated from few doses,"[12]; compound concentrations: 100 nM and 1000 nM (sheet 'Samples'), CATDS: 9.7145824911744297E-2",1950 nM
same,potency estimated from few doses,[15]; CATDS: 0.100922192371782,1800 nM
COc1cc(Nc2nccc(-c3cnn4ncccc34)n2)cc(OC)c1 [GW801372X],potency estimated from few doses,[15]; CATDS: 1.6966130459451799E-2,2340 nM
Cc1cc(-c2ccnc(Nc3cccc(C#N)c3)n2)cc(C)c1O [GSK1440913A],potency estimated from few doses,"[6]; compound concentrations: 100 nM and 1000 nM (sheet 'Samples'), CATDS: 0.11808512095338899",425 nM
COC(=O)c1cccc(NC(=O)NC2CCN(c3ccnc(Nc4cc(OC)c(OC)c(OC)c4)n3)C2)c1 (stereo not drawn) [GSK1379767A],potency estimated from few doses,[17]; CATDS: 9.4958067467462701E-2,2010 nM

# Reference: PMC11062922 (Nature Chemical Biology, 2023)
